In PubChem BioAssay AID1159580 (chemical genetic matrix, 2015):
The campaign covered roughly 5,500 compounds. About 2,000 (36%) were called active. Another 18% or so got no clear call; they are omitted. No stated cut-off is given here; in the data, active means normalized growth mostly below about 0.91 (no sharp cut-off); inconclusive means no clear call, values can overlap the other calls; inactive means mostly above about 0.92. Some of the results follow.

Assay: chemical genetic growth profiling, strain panel (AID 1159580);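 further: tested at 20 µM; growth read once vehicle control cultures reached saturation at 30 °C; 1 = growth at the plate median or of vehicle wells; lower values mean less growth of the strain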
Settings: growth OD

Measured: normalized growth

CC(=O)OC(C)(C)[C@@H]1Cc2cc3ccc(=O)oc3cc2O1
inactive: S. cerevisiae deletion strains, locus YJR066W, strain TOR1, hits give low values 0.928 | S. cerevisiae deletion strains, locus YJR075W, strain HOC1, hits give low values 0.992 | S. cerevisiae deletion strains, locus YKL009W, strain mrt4, hits give low values 1.03 | S. cerevisiae deletion strains, locus YKL068W, hits give low values 1.01 | S. cerevisiae deletion strains, locus YKL085W, strain MDH1 (second series), hits give low values 0.998 | S. cerevisiae deletion strains, locus YKL085W, strain MDH1, hits give low values 0.998 | S. cerevisiae deletion strains, locus YKL160W, strain elf1, hits give low values 1.02 | S. cerevisiae deletion strains, locus YKL190W, strain CNB1, hits give low values 1.01 | S. cerevisiae deletion strains, locus YKR001C, strain vps1, hits give low values 1 | S. cerevisiae deletion strains, locus YKR026C, strain gcn3, hits give low values 0.957 | S. cerevisiae deletion strains, locus YKR091W, strain srl3, hits give low values 0.975 | S. cerevisiae deletion strains, locus YLL001W, strain dnm1, hits give low values 0.984 | S. cerevisiae deletion strains, locus YLL026W, hits give low values 0.97 | S. cerevisiae deletion strains, locus YLL041C, strain sdh2, hits give low values 0.984 | S. cerevisiae deletion strains, locus YLR027C, strain aat2, hits give low values 0.962 | S. cerevisiae deletion strains, locus YLR039C, strain RIC1, hits give low values 1.07 | S. cerevisiae deletion strains, locus YLR058C, strain SHM2, hits give low values 0.999 | S. cerevisiae deletion strains, locus YLR102C, strain apc9, hits give low values 1 | S. cerevisiae deletion strains, locus YLR113W, strain HOG1, hits give low values 1.04 | S. cerevisiae deletion strains, locus YLR221C, strain rsa3, hits give low values 1.01 | S. cerevisiae deletion strains, locus YLR258W, strain gsy2, hits give low values 0.951 | S. cerevisiae deletion strains, locus YLR262C, strain YPT6 (second series), hits give low values 1.01 | S. cerevisiae deletion strains, locus YLR262C, strain YPT6, hits give low values 1.07 | S. cerevisiae deletion strains, locus YLR268W, strain sec22, hits give low values 1.04 | S. cerevisiae deletion strains, locus YLR320W, strain mms22, hits give low values 0.956 | S. cerevisiae deletion strains, locus YLR330W, strain CHS5, hits give low values 1 | S. cerevisiae deletion strains, locus YLR342W, strain FKS1 (second series), hits give low values 0.994 | S. cerevisiae deletion strains, locus YLR342W, strain FKS1, hits give low values 0.969 | S. cerevisiae deletion strains, locus YLR357W, strain rsc2, hits give low values 0.971 | S. cerevisiae deletion strains, locus YLR370C, strain arc18, hits give low values 0.973 | S. cerevisiae deletion strains, locus YLR371W, strain rom2, hits give low values 1.03 | S. cerevisiae deletion strains, locus YLR384C, strain iki3, hits give low values 0.979 | S. cerevisiae deletion strains, locus YLR418C, strain cdc73, hits give low values 0.975 | S. cerevisiae deletion strains, locus YML016C, strain PPZ1, hits give low values 0.999 | S. cerevisiae deletion strains, locus YML032C, strain rad52, hits give low values 0.987 | S. cerevisiae deletion strains, locus YML120C, strain ndi1, hits give low values 0.99 | S. cerevisiae deletion strains, locus YML124C, strain tub3, hits give low values 0.994 | S. cerevisiae deletion strains, locus YMR058W, strain fet3, hits give low values 0.969 | S. cerevisiae deletion strains, locus YMR078C, strain ctf18, hits give low values 1.01 | S. cerevisiae deletion strains, locus YMR125W, strain sto1, hits give low values 0.941 | S. cerevisiae deletion strains, locus YMR129W, hits give low values 0.962 | S. cerevisiae deletion strains, locus YMR205C, strain PFK2, hits give low values 0.915 | S. cerevisiae deletion strains, locus YMR223W, strain ubp8, hits give low values 0.982 | S. cerevisiae deletion strains, locus YMR231W, strain pep5, hits give low values 0.968 | S. cerevisiae deletion strains, locus YMR263W, strain SAP30, hits give low values 0.997 | S. cerevisiae deletion strains, locus YMR307W, strain GAS1, hits give low values 1.03 | S. cerevisiae deletion strains, locus YNL067W, strain RPL9B, hits give low values 0.999 | S. cerevisiae deletion strains, locus YNL071W, strain lat1, hits give low values 0.985 | S. cerevisiae deletion strains, locus YNL183C, strain NPR1, hits give low values 0.983 | S. cerevisiae deletion strains, locus YNL209W, strain ssb2, hits give low values 0.975 | S. cerevisiae deletion strains, locus YNL233W, strain BNI4, hits give low values 0.988 | S. cerevisiae deletion strains, locus YNL248C, strain rpa49, hits give low values 1.02 | S. cerevisiae deletion strains, locus YNL250W, strain rad50, hits give low values 1.01 | S. cerevisiae deletion strains, locus YNL271C, strain bni1, hits give low values 1 | S. cerevisiae deletion strains, locus YNL298W, strain CLA4, hits give low values 1.01 | S. cerevisiae deletion strains, locus YNL307C, strain MCK1, hits give low values 1 | S. cerevisiae deletion strains, locus YNL322C, strain KRE1 (second series), hits give low values 0.951 | S. cerevisiae deletion strains, locus YNR049C, strain mso1, hits give low values 0.955 | S. cerevisiae deletion strains, locus YNR052C, strain pop2, hits give low values 1 | S. cerevisiae deletion strains, locus YOL012C, strain htz1 0.921 | S. cerevisiae deletion strains, locus YOL147C, strain pex11, hits give low values 0.997 | S. cerevisiae deletion strains, locus YOR001W, strain rrp6, hits give low values 1.01 | S. cerevisiae deletion strains, locus YOR061W, strain CKA2, hits give low values 1.01 | S. cerevisiae deletion strains, locus YOR069W, strain VPS5, hits give low values 1 | S. cerevisiae deletion strains, locus YOR070C, strain gyp1, hits give low values 0.995 | S. cerevisiae deletion strains, locus YOR080W, strain dia2, hits give low values 0.982 | S. cerevisiae deletion strains, locus YOR083W, strain WHI5, hits give low values 1.02 | S. cerevisiae deletion strains, locus YOR106W, strain vam3, hits give low values 1.02 | S. cerevisiae deletion strains, locus YOR136W, strain idh2, hits give low values 0.999 | S. cerevisiae deletion strains, locus YOR144C, strain elg1, hits give low values 1 | S. cerevisiae deletion strains, locus YOR184W, strain ser1, hits give low values 0.968 | S. cerevisiae deletion strains, locus YOR231W, strain MKK1, hits give low values 0.963 | S. cerevisiae deletion strains, locus YOR265W, strain rbl2, hits give low values 0.976 | S. cerevisiae deletion strains, locus YOR270C, strain vph1, hits give low values 0.935 | S. cerevisiae deletion strains, locus YOR290C, strain snf2, hits give low values 0.916 | S. cerevisiae deletion strains, locus YOR316C, strain cot1, hits give low values 0.995 | S. cerevisiae deletion strains, locus YPL051W, strain arl3, hits give low values 1 | S. cerevisiae deletion strains, locus YPL078C, strain atp4, hits give low values 0.993 | S. cerevisiae deletion strains, locus YPL106C, strain sse1, hits give low values 0.946 | S. cerevisiae deletion strains, locus YPL240C, strain hsp82, hits give low values 0.995 | S. cerevisiae deletion strains, locus YPL241C, strain CIN2, hits give low values 0.996 | S. cerevisiae deletion strains, locus YPL256C, strain CLN2, hits give low values 0.962 | S. cerevisiae deletion strains, locus YPR119W, strain clb2, hits give low values 1.02 | S. cerevisiae deletion strains, locus YPR141C, strain kar3, hits give low values 1 | S. cerevisiae deletion strains, locus YPR163C, strain tif3, hits give low values 1 | S. cerevisiae deletion strains, locus YPR167C, strain met16, hits give low values 1 | S. cerevisiae deletion strains, strain wtn01, hits give low values 1.01 | S. cerevisiae strains, strain wild type, hits give low values 1
